# Experimental data published in the supplement of paper PMC8728848.
# This excerpt belongs to a sample that is enriched for the strongest signals.
# B1: diCBM40 CPF071 (Clostridium perfringens) (protein)
# chain: MAHHHHHHVGTGSNDDDDKSPDPMLSSLGEYKDINLESSNASNITYDLEKYKNLDEGTIVVRFNSKDSKIQSLLGISNSKTKNGYFNFYVTNSRVGFELRNQKNEGNTQNGTENLVHMYKDVALNDGDNTVALKIEKNKGYKLFLNGKMIKEVKDTNTKFLNNIENLDSAFIGKTNRYGQSNEYNFKGNIGFMNIYNEPLGDDYLLSKTGETKALNGSELGSGSGLSSLGEYKDINLESSNASNITYDLEKYKNLDEGTIVVRFNSKDSKIQSLLGISNSKTKNGYFNFYVTNSRVGFELRNQKNEGNTQNGTENLVHMYKDVALNDGDNTVALKIEKNKGYKLFLNGKMIKEVKDTNTKFLNNIENLDSAFIGKTNRYGQSNEYNFKGNIGFMNIYNEPLGDDYLLSKTGETK
# Experiments:
# Assay in all cases: glycan array binding signal (z-score within array); higher = stronger binding
# Conditions in all cases: glycan notation: IUPAC condensed, linker removed
# [1] = molecular target: Fuc(a1-2)Gal(b1-3)GlcNAc(b1-3)[Gal(b1-4)GlcNAc(b1-6)]Gal(b1-4)Glc
# Summary of the method: (§1)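 The Consortium for Functional Glycomics database supplied 3228 glycan arrays, of which those lacking an available protein sequence were dropped. The binding signal, a within-array Z-score, was averaged across arrays of the same protein sequence and across linkers. Negative scores can be read as non-binding.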
# [2] = molecular target: Fuc(a1-2)Gal(b1-4)GlcNAc
# Summary of the method: as §1
# [3] = molecular target: Fuc(a1-2)Gal(b1-4)GlcNAc(b1-3)[Fuc(a1-3)[Gal(b1-4)]GlcNAc(b1-6)]Gal(b1-4)Glc
# Summary of the method: as §1
# [4] = molecular target: Fuc(a1-2)Gal(b1-4)GlcNAc(b1-6)GalNAc
# Summary of the method: as §1
# [5] = molecular target: Fuc(a1-2)Gal6S(b1-3)GlcNAc
# Summary of the method: as §1
# [6] = molecular target: Fuc(a1-2)[Gal(a1-3)]Gal(b1-3)GlcNAc(b1-2)Man(a1-3)[Fuc(a1-2)[Gal(a1-3)]Gal(b1-3)GlcNAc(b1-2)Man(a1-6)]Man(b1-4)GlcNAc(b1-4)GlcNAc
# Summary of the method: as §1
# [7] = molecular target: Fuc(a1-2)[Gal(a1-3)]Gal(b1-3)GlcNAc(b1-6)GalNAc
# Summary of the method: as §1
# [8] = molecular target: Fuc(a1-2)[Gal(a1-4)]Gal(b1-4)GlcNAc
# Summary of the method: as §1
# [9] = molecular target: Fuc(a1-2)[GalNAc(a1-3)]Gal(b1-3)GlcNAc(b1-6)GalNAc
# Summary of the method: as §1
# [10] = molecular target: Fuc(a1-2)[GalNAc(a1-3)]Gal(b1-4)GlcNAc(b1-2)Man(a1-3)[Fuc(a1-2)[GalNAc(a1-3)]Gal(b1-4)GlcNAc(b1-2)Man(a1-6)]Man(b1-4)GlcNAc(b1-4)[Fuc(a1-6)]GlcNAc
# Summary of the method: as §1
# [11] = molecular target: Fuc(a1-2)[GalNAc(a1-3)]Gal(b1-4)GlcNAc(b1-6)GalNAc
# Summary of the method: as §1
# [12] = molecular target: Fuc(a1-2)[GalNAc(a1-4)]Gal(b1-4)GlcNAc
# Summary of the method: as §1
# [13] = molecular target: Fuc(a1-3)[Gal(b1-4)]GlcNAc(b1-2)Man(a1-3)[Fuc(a1-3)[Gal(b1-4)]GlcNAc(b1-2)Man(a1-6)]Man(b1-4)GlcNAc(b1-4)[Fuc(a1-6)]GlcNAc
# Summary of the method: as §1
# [14] = molecular target: Fuc(a1-3)[Gal(b1-4)]GlcNAc(b1-3)Gal(b1-4)[Fuc(a1-3)]GlcNAc(b1-3)Gal(b1-4)[Fuc(a1-3)]GlcNAc
# Summary of the method: as §1
# [15] = molecular target: Fuc(a1-3)[Gal3S(b1-4)]GlcNAc6S
# Summary of the method: as §1
# [16] = molecular target: Gal(b1-3)[Fuc(a1-4)]GlcNAc(b1-3)Gal(b1-3)[Fuc(a1-4)]GlcNAc
# Summary of the method: as §1
# [17] = molecular target: Gal(b1-3)[Fuc(a1-4)]GlcNAc(b1-6)GalNAc
# Summary of the method: as §1
# [18] = molecular target: Gal(b1-4)Glc
# Summary of the method: as §1
# [19] = molecular target: Gal(b1-4)GlcNAc(b1-2)Man(a1-3)[Man(a1-6)]Man(b1-4)GlcNAc(b1-4)GlcNAc
# Summary of the method: as §1
# [20] = molecular target: GalNAc(b1-3)Gal(a1-4)Gal(b1-4)GlcNAc(b1-3)Gal(b1-4)Glc
# Summary of the method: as §1
# [21] = molecular target: GalNAc(b1-3)GalNAc
# Summary of the method: as §1
# [22] = molecular target: GlcA3S(b1-3)Gal(b1-4)GlcNAc(b1-2)Man
# Summary of the method: as §1
# [23] = molecular target: GlcNAc(b1-3)Gal(b1-4)GlcNAc(b1-3)Gal(b1-4)GlcNAc(b1-3)Gal(b1-4)GlcNAc(b1-2)Man(a1-3)[GlcNAc(b1-3)Gal(b1-4)GlcNAc(b1-3)Gal(b1-4)GlcNAc(b1-3)Gal(b1-4)GlcNAc(b1-2)Man(a1-6)]Man(b1-4)GlcNAc(b1-4)GlcNAc
# Summary of the method: as §1
# [24] = molecular target: GlcNAc(b1-3)Gal(b1-4)GlcNAc(b1-3)Gal(b1-4)GlcNAc(b1-3)Gal(b1-4)GlcNAc(b1-3)Gal(b1-4)GlcNAc(b1-2)[GlcNAc(b1-3)Gal(b1-4)GlcNAc(b1-3)Gal(b1-4)GlcNAc(b1-3)Gal(b1-4)GlcNAc(b1-3)Gal(b1-4)GlcNAc(b1-6)]Man(a1-6)[GlcNAc(b1-3)Gal(b1-4)GlcNAc(b1-3)Gal(b1-4)GlcNAc(b1-3)Gal(b1-4)GlcNAc(b1-3)Gal(b1-4)GlcNAc(b1-2)Man(a1-3)]Man(b1-4)GlcNAc(b1-4)[Fuc(a1-6)]GlcNAc
# Summary of the method: as §1
# [25] = molecular target: Neu5Ac(a2-3)Gal(b1-3)GlcNAc(b1-2)Man(a1-3)[GlcNAc(b1-4)][Neu5Ac(a2-3)Gal(b1-3)GlcNAc(b1-2)Man(a1-6)]Man(b1-4)GlcNAc(b1-4)GlcNAc
# Summary of the method: as §1
# [26] = molecular target: Neu5Ac(a2-3)Gal(b1-3)GlcNAc(b1-2)[Neu5Ac(a2-3)Gal(b1-3)GlcNAc(b1-4)]Man(a1-6)[Neu5Ac(a2-3)Gal(b1-3)GlcNAc(b1-2)Man(a1-3)]Man(b1-4)GlcNAc(b1-4)GlcNAc
# Summary of the method: as §1
# [27] = molecular target: Neu5Ac(a2-3)Gal(b1-3)[Fuc(a1-4)]GlcNAc
# Summary of the method: as §1
# [28] = molecular target: Neu5Ac(a2-3)Gal(b1-3)]Neu5Ac(a2-3)Gal(b1-4)]GlcNAc
# Summary of the method: as §1
# [29] = molecular target: Neu5Ac(a2-3)Gal(b1-4)GlcNAc
# Summary of the method: as §1
# [30] = molecular target: Neu5Ac(a2-3)Gal(b1-4)GlcNAc(b1-2)Man(a1-3)[Neu5Ac(a2-3)Gal(b1-4)GlcNAc(b1-2)Man(a1-6)]Man(b1-4)GlcNAc(b1-4)[Fuc(a1-6)]GlcNAc
# Summary of the method: as §1
binder,measurement,setting,value
B1,glycan array binding signal (z-score),[1],-0.277
same,glycan array binding signal (z-score),[2],-0.304
same,glycan array binding signal (z-score),[3],-0.238
same,glycan array binding signal (z-score),[4],-0.304
same,glycan array binding signal (z-score),[5],-0.33
same,glycan array binding signal (z-score),[6],-0.342
same,glycan array binding signal (z-score),[7],-0.307
same,glycan array binding signal (z-score),[8],-0.342
same,glycan array binding signal (z-score),[9],-0.287
same,glycan array binding signal (z-score),[10],-0.324
same,glycan array binding signal (z-score),[11],-0.321
same,glycan array binding signal (z-score),[12],-0.255
same,glycan array binding signal (z-score),[13],-0.084
same,glycan array binding signal (z-score),[14],-0.183
same,glycan array binding signal (z-score),[15],-0.332
same,glycan array binding signal (z-score),[16],-0.31
same,glycan array binding signal (z-score),[17],-0.151
same,glycan array binding signal (z-score),[18],-0.329
same,glycan array binding signal (z-score),[19],-0.257
same,glycan array binding signal (z-score),[20],-0.306
same,glycan array binding signal (z-score),[21],-0.314
same,glycan array binding signal (z-score),[22],-0.33
same,glycan array binding signal (z-score),[23],0.045
same,glycan array binding signal (z-score),[24],-0.23
same,glycan array binding signal (z-score),[25],-0.21
same,glycan array binding signal (z-score),[26],5.89
same,glycan array binding signal (z-score),[27],4.37
same,glycan array binding signal (z-score),[28],8.45
same,glycan array binding signal (z-score),[29],4.46
same,glycan array binding signal (z-score),[30],5.75
